Measurements reported in PubChem BioAssay (NCATS).
Records with an inconclusive call do not appear. A call without a number means that no potency is given here. The source made the active and inactive calls. Calls come from the whole dose curve; as a rule, active = well fitted curve in the direction sought with a large enough effect; inconclusive = small, poorly fitted or top-dose-only effect, or another doubt; inactive = no such curve, though single readings can be large; an effect the other way counts as inactive or inconclusive.

Tests used:
[1] = biological target: Phospholipid hydroperoxide glutathione peroxidase GPX4 (Homo sapiens) (UniProt P36969); test: Primary qHTS Assay for Inhibitors of Recombinant Selenoprotein Glutathione Peroxidase 4 (GPX4) (AID 1845192); settings: recombinant GPX4, GR-coupled NADPH fluorescence, 15 min; series mostly up to 50 µM; note: nearly all actives have a fitted effect of over 65% in size; note: potency is the fitted concentration of half-maximal effect
Chain of Phospholipid hydroperoxide glutathione peroxidase GPX4 (Homo sapiens) (P36969 whole entry, looked up): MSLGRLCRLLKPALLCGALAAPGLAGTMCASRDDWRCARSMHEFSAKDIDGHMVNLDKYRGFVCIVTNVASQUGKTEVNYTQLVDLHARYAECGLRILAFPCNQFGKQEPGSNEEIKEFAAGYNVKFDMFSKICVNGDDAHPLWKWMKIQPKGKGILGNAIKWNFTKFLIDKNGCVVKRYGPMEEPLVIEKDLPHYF
Outline: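 NADPH consumption followed by fluorescence at 340/450 nm, t=0 and after 15 min at room temperature. Reaction started with cumene hydroperoxide (0.5 mM final) after 30 min compound–GPX4 preincubation; final 200 nM GPX4, 100 nM GR, 1 mM GSH, 0.5 mM NADPH.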

[2] = Primary fluorescence-based thiol-reactive (MSTI) qHTS assay for identification of artifact compounds. (AID 1845221); settings: MSTI thiol-reactivity probe, 1 h; series mostly up to 53.8 µM; note: nearly all actives have a fitted effect of over 65% in size; note: potency is the fitted concentration of half-maximal effect
Outline: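 Thiol-reactive compounds detected by quenching of 4 uM MSTI fluorescence (525/598 nm) after 1 h room-temperature dark incubation in PBS pH 7.4, 2% DMSO. qHTS titration; percent inhibition Hill-fitted against Acetyl-MSTI/MSTI controls.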

[3] = Primary redox qHTS assay for identification of artifact compounds. (AID 1845223); settings: Amplex Red/HRP redox cycling with DTT, fluorescence; series mostly up to 53.8 µM; note: potency is the fitted concentration of half-maximal effect
Outline: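 Redox-cycling detection via DTT (250 uM final) oxidation coupled to Amplex Red (25 uM)/HRP (250 mU/mL) in HBSS. 15 min preincubation plus 30 min after DTT, room temperature. Ex/Em 525/598 nm; 4-parameter Hill fit against DMSO and 10 uM DA3003.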

[4] = Quantitative High-Throughput drug screen in 47 multiple myeloma cell lines against the NCATS MIPE library collection: FR4_PLB cell viability assay (AID 1918924; note: nearly all actives have a fitted effect of over 35% in size; note: potency is the fitted concentration of half-maximal effect); settings: FR4_PLB myeloma cells viability, CellTiter-Glo ATP, 48 h; series mostly up to 45.8 µM
Outline: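 Myeloma cells (500 per well) were exposed to MIPE 4.0 compounds by pin transfer and incubated 48 hours at 37C, 5% CO2. Viability was read as ATP by CellTiter-Glo luminescence, normalised to DMSO (100%) and media-only (0%) wells.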

[5] = Quantitative High-Throughput drug screen in 47 multiple myeloma cell lines against the NCATS MIPE library collection: Delta47_JCRB cell viability assay (AID 1918925; note: nearly all actives have a fitted effect of over 45% in size; note: potency is the fitted concentration of half-maximal effect); settings: Delta47 myeloma viability, CellTiter-Glo ATP, 48 h; series mostly up to 45.8 µM
Outline: (§1)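 Luminescent ATP measurement with CellTiter-Glo gives viability, scaled between DMSO-only wells (100%) and media-only wells (0%). Cells, 500 per well, faced library compounds for 48 hours at 37C.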

[6] = Quantitative High-Throughput drug screen in 47 multiple myeloma cell lines against the NCATS MIPE library collection: EJM_DSMZ cell viability assay (AID 1918926; note: nearly all actives have a fitted effect of over 30% in size; note: potency is the fitted concentration of half-maximal effect); settings: EJM myeloma cell viability, CellTiter-Glo ATP, 48 h; series mostly up to 45.8 µM
Outline: as §1

[7] = Quantitative High-Throughput drug screen in 47 multiple myeloma cell lines against the NCATS MIPE library collection: AMO1_DSMZ cell viability assay (AID 1918927; note: nearly all actives have a fitted effect of over 30% in size; note: potency is the fitted concentration of half-maximal effect); settings: AMO1 myeloma cells viability, CellTiter-Glo ATP luminescence, 48 h; series mostly up to 45.8 µM
Outline: as §1

[8] = Quantitative High-Throughput drug screen in 47 multiple myeloma cell lines against the NCATS MIPE library collection: ARP1_JJKsccF8 cell viability assay (AID 1918928; note: nearly all actives have a fitted effect of over 40% in size; note: potency is the fitted concentration of half-maximal effect); settings: ARP1 myeloma cells viability, CellTiter-Glo ATP, 48 h; series mostly up to 45.8 µM
Outline: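 Viability screen: myeloma cells (500/well) incubated 48 h at 37 °C, humidified 5% CO2, with pinned library compounds; CellTiter-Glo added, luminescence read; DMSO wells set 100%, medium-only wells 0%.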

[9] = biological target: Luciferin 4-monooxygenase (Photinus pyralis) (UniProt P08659); test: Primary firefly luciferase (FLuc) qHTS assay for identification of artifact compounds. (AID 1845220); settings: purified firefly luciferase, luminescence, 5 min; series mostly up to 54.1 µM; note: nearly all actives have a fitted effect of over 60% in size
Outline: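 Compounds sat 15 min at room temperature with 10 uM luciferin and 10 uM ATP (pH 7.6 Tris acetate). Firefly luciferase (10 nM final) was then added, and luminescence was read 5 min later. Data normalized to no-enzyme and DMSO controls were Hill-fitted.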

[10] = test system: Nanoluciferase (engineered Oplophorus gracilirostris luciferase); test: Primary Nanoluciferase (NLuc) qHTS assay for identification of artifact compounds. (AID 1845222); settings: NLuc-conditioned medium, Nano-Glo luminescence, 5 min; series mostly up to 54.1 µM
Outline: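 Luminescence from secreted NLuc (filtered, 1:55-diluted S16 cell medium) read 5 min after Nano-Glo substrate; compounds preincubated 15 min, RT. Hill fits of inhibition normalized to DMSO and no-enzyme.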

SMILES	Potency [1]	Potency [2]	Potency [3]	Potency [4]	Potency [5]	Potency [6]	Potency [7]	Potency [8]	Potency [9]	outcome [10]
C[C@@H](Cc1cc2c(c(C(N)=O)c1)N(CCCO)CC2)NCCOc1ccccc1OCC(F)(F)F	inactive	inactive	inactive	inactive	11.8 µM (active)	inactive	inactive	inactive	–	–
Cc1coc2c1C(=O)C(=O)c1c-2ccc2c(C)cccc12	inactive	3.36 µM (active)	1.06 µM (active)	20.9 µM (active)	–	16.6 µM (active)	inactive	–	–	–
CCCCOc1ccc(C(=O)Nc2ccc(F)cc2F)cc1	inactive	inactive	inactive	–	inactive	inactive	–	–	inactive	–
CC(C)n1cnc2c(NCCc3ccc(O)cc3)nc(-c3csc4ccccc34)nc21	inactive	inactive	inactive	20.9 µM (active)	–	5.9 µM (active)	–	14.8 µM (active)	–	–
CS(=O)(=O)N1CCc2c(-c3cnc(N)nc3)nc(N3CCOCC3)nc21	inactive	inactive	inactive	0.59 µM (active)	0.148 µM (active)	2.09 µM (active)	–	0.0418 µM (active)	–	–
c1cncc(CN2CCC(n3ncc4c(N5CCOCC5)nc(-c5ccc6[nH]ccc6c5)nc43)CC2)c1	inactive	inactive	inactive	4.69 µM (active)	0.743 µM (active)	5.9 µM (active)	–	3.32 µM (active)	–	–
Cc1cnc(Nc2ccc(CN3CCOCC3)cc2)nc1Nc1cccc(S(=O)(=O)NC(C)(C)C)c1	inactive	inactive	inactive	2.64 µM (active)	1.87 µM (active)	5.9 µM (active)	–	3.32 µM (active)	–	–
O=C(Nc1cc2cc[nH]c2cn1)c1ccccc1	inactive	inactive	inactive	14.8 µM (active)	9.35 µM (active)	8.33 µM (active)	10.5 µM (active)	–	–	–
C[C@H]1[C@@H](OC(=O)CCC(=O)O)O[C@@H]2O[C@@]3(C)CC[C@@H]4[C@H](C)CC[C@@H]1[C@@]24OO3	inactive	inactive	inactive	11.8 µM (active)	5.26 µM (active)	14.8 µM (active)	0.833 µM (active)	2.35 µM (active)	–	–
Cc1cncc2cccc(S(=O)(=O)N3CCCN(C(=O)CN)C[C@@H]3C)c12	inactive	inactive	inactive	–	23.5 µM (active)	23.5 µM (active)	10.5 µM (active)	–	–	inactive
Nc1ccn(C2CO[C@H](CO)O2)c(=O)n1 (stereo not given in full)	inactive	inactive	inactive	inactive	–	inactive	inactive	–	–	–
Cc1ncc(-c2ccnc(Nc3ccc(S(C)(=O)=O)cc3)n2)n1C(C)C	inactive	inactive	inactive	2.64 µM (active)	2.35 µM (active)	2.96 µM (active)	2.09 µM (active)	2.96 µM (active)	–	–
C=CC(=O)Nc1ccc2ncnc(Nc3ccc(OCc4cccc(F)c4)c(Cl)c3)c2c1	inactive	inactive	inactive	6.62 µM (active)	0.187 µM (active)	5.26 µM (active)	0.0209 µM (active)	0.296 µM (active)	–	–
CCn1c(=O)c2c(nc(C=Cc3ccc(OC)c(OC)c3)n2C)n(CC)c1=O	inactive	–	–	inactive	inactive	–	–	–	–	–
OCCNC1CCCc2c1[nH]c1ccc(-c3ccccc3)cc21 (stereo not given)	inactive	inactive	inactive	18.7 µM (active)	10.5 µM (active)	–	16.6 µM (active)	–	–	–
c1ccc2c(Oc3nc(Nc4ccc(N5CCOCC5)cc4)c4ncn(C5CCCCC5)c4n3)cccc2c1	inactive	–	inactive	inactive	–	–	9.35 µM (active)	–	–	–
FC(F)c1nc2ccccc2n1-c1nc(N2CCOCC2)nc(N2CCOCC2)n1	inactive	inactive	inactive	0.743 µM (active)	0.0662 µM (active)	0.743 µM (active)	0.209 µM (active)	0.166 µM (active)	–	–
CN1CCc2c(c3ccccc3n2Cc2ccc(C(=O)NO)cc2)C1	inactive	–	inactive	18.7 µM (active)	18.7 µM (active)	18.7 µM (active)	–	18.7 µM (active)	–	–
c1cc(N[C@@H]2CCNC2)nc(-c2cnc3ccc(-c4cn[nH]c4)cn23)c1	25.5 µM (active)	–	inactive	11.8 µM (active)	9.35 µM (active)	13.2 µM (active)	–	–	–	–
CCc1nc(-c2cccc(C)c2)c(-c2ccnc(NC(=O)c3ccccc3)c2)s1	inactive	inactive	inactive	18.7 µM (active)	–	16.6 µM (active)	18.7 µM (active)	11.8 µM (active)	–	–
